# Test system: PRKCH
# Conditions: concentration: 1 μM, replicates: in singlicate; n = 1
# 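Also: KINOMEscan kinase panel screen.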
row,SMILES,%Inh
1,COc1ccc(Nc2nccc(N3CCC(NC(=O)C(C)c4ccc(Cl)cc4)CC3)n2)cc1 (stereo not drawn) [GSK1379812],6%
2,CC(=O)c1c(C)c2cnc(Nc3ccc(N4CCNCC4)cn3)nc2n(C2CCCC2)c1=O,0%
3,Nc1nccc(-c2c(-c3ccc(F)cc3)ncn2C2CCN(Cc3ccccc3)CC2)n1 [SB-219980],0%
4,Fc1ccc(-c2nc3n(c2-c2ccncc2)CCS3)cc1 [GI98581],2%
5,COc1cccc(CNC(=O)NC2CCN(c3ccnc(Nc4ccc(F)cc4)n3)C2)c1 (stereo not drawn) [GSK1379723],2%
6,c1ccc(-c2ccnc3[nH]ccc23)cc1 [SB-693578],0%
7,Cc1ccc(NC(=O)c2ccc(Cl)cc2)cc1-c1ccc(C(=O)Nc2ccncc2)cc1 [GSK1398467],5%
8,CNCc1ccc2nc(NC(=O)c3ccc(C(C)(C)C)cc3)cn2c1,0%
9,COc1ccc(-c2coc3ccc(-c4nnc(C)o4)cc23)cc1,13%
10,O=C(Nc1n[nH]c2nc(-c3ccco3)c(Br)cc12)C1CCN(Cc2ccccc2)C1.O=C(O)[C@H](O)[C@@H](O)C(=O)O (stereo not drawn) [SB-742034],14%
11,Cc1c(Cn2c(C)c(C)n3c(=O)cc(N4CCOCC4)nc23)cccc1C(F)(F)F [GSK2328680],23%
12,COC(=O)C(NC(=O)NC1CCN(c2ccnc(Nc3ccc(F)cc3)n2)C1)c1ccccc1 (stereo not drawn) [GSK1379712],0%
13,Cc1ccc(NC(=O)Nc2ccc(Cl)cc2)cc1-c1ccc(C(=O)Nc2ccncc2)cc1 [GSK1398472],27%
14,Cc1ccc(-c2nc(Nc3ccncc3)c3ccccc3n2)s1 [GSK189015],29%
15,CC(C)c1cc(-c2ccc3c(N)n[nH]c3c2)nc(N)n1 [GSK2250882],0%
16,CC(=O)c1cccc(NC(=O)NC2CCN(c3ccnc(Nc4ccc(F)cc4)n3)C2)c1 (stereo not drawn) [GSK1379710],0%
17,Cc1ccccc1Cn1ccn2c(=O)cc(N3CCOCC3)nc12 [GSK2269905],20%
18,CNc1nc(-c2ccc3c(N)n[nH]c3c2)cc(N2C[C@@H](C(=O)Nc3ccccc3)CC[C@H]2C)n1 [GSK2298859],0%

row,SMILES,%Inh
1,Fc1ccc(-c2nc[nH]c2-c2ccncc2)cc1 [SB-217360],0%
2,Cc1cccc2c(-c3ccncn3)c(-c3ccc(F)cc3)nn12 [GW515532],33%
3,COc1ccc(Nc2nccc(NCCNC(=O)Nc3cc(C)ccc3C)n2)cc1 [GSK1379899],41%
4,CS(=O)(=O)CCNCc1nc(-c2ccc3ncnc(Nc4ccc(OCc5ccccc5)c(Cl)c4)c3c2)cs1.Cl [GW582764],2%
5,NS(=O)(=O)c1cccc(N/C=C2\C(=O)Nc3ccc(S(=O)(=O)Cc4c(Cl)cccc4Cl)cc32)c1 [GSK398099],0%
6,CC(=O)c1c(C)c2cnc(Nc3ccn(C)n3)nc2n(C2CCCC2)c1=O,0%
7,Cn1cncc1-c1cc2c(Nc3ccc(OCc4ccccc4)cc3)ncnc2cn1 [GW281179],13%
8,COc1ccc(CSc2nnc(-c3ccc4c(c3)CCO4)o2)cc1,0%
9,CN1c2ccc(-c3ccc(C(N)=O)cc3)cc2-c2[nH]ncc2S1(=O)=O,0%
10,CC(C)c1ccc(O)cc1Nc1ccnc2ccc(C(F)(F)F)cc12 [GW482059],28%
11,O=C(Nc1n[nH]c2nc(-c3cccs3)c(Br)cc12)C1CCCC1 [SB-743341],21%
12,CS(=O)(=O)CCNCc1nc(-c2ccc3ncnc(Nc4ccc5c(cnn5Cc5ccccc5)c4)c3c2)cs1.Cl.Cl [GW569716],11%
13,Cl.Cl.Cl.N#Cc1ccc(CCNc2nccc(-c3cccc(CN4CCNCC4)c3)n2)cc1 [GSK2137462],25%
14,Fc1ccc(-c2nn3cccc(F)c3c2-c2ccncc2)cc1 [GW475620],42%
15,COc1ccc(CSc2nnc(-c3ccc4ncsc4c3)o2)cc1C(F)(F)F,0%
16,Cc1ccc(NC(=O)Nc2ccccc2F)cc1-c1ccc(C(=O)Nc2ccncc2)cc1 [GSK1398477],39%
17,O=C1NC(=O)C(c2ccc(Cl)cc2)=C1Nc1cccc(Cl)c1 [SB-317651],0%
18,CNc1nc(-c2ccc3c(N)n[nH]c3c2)cc(N2C[C@@H](C(=O)NC3CCCCC3)OC[C@H]2C)n1 [GSK2375584],23%

# Reference: PMC5540273 (PLoS ONE, 2017)
